# LYPLA2 inh: blocks human lysophospholipase 2, a PME1 counter-screen | recombinant LYPLA2, FP-Rh probe fluorescence polarization | inhibition, % at 5.9 µM | hit rate 0.38% among 320,000 | AID 2177;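 active = inhibition above the screen-wide mean plus 3 SD, limit set per campaign, cut at about 26% in these data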;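 also: 0% = LYPLA2 with DMSO and 100% = wells lacking LYPLA2 enzyme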
# LYPLA1 counter: counter-screen for PME1 inhibitors: inhibitors of human LYPLA1; O75608; recombinant LYPLA1, FP-Rh probe fluorescence polarization; inhibition, % at 5.9 µM; hit rate 0.16% among 320,000;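 active = inhibition above the mean of all tested compounds plus 3 SD, set per campaign, cut at about 14% in these data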;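 also: inhibitors block serine hydrolase probe labeling of LYPLA1 so polarization falls; 0% = enzyme with DMSO and 100% = wells lacking LYPLA1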
# pPAFAH inh: pPAFAH (human) enzyme inhibition | inhibition, % at 3.39 µM | recombinant pPAFAH, FP-rhodamine probe fluorescence polarization | hit rate 1.5% among 330,000 | Q13093;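 active = inhibition above the mean inhibition across the screen plus 3 SD, cut at about 25% in these data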;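 also: inhibitors block binding of the rhodamine activity-based probe so polarization drops; 0% = enzyme with DMSO and 100% = wells lacking pPAFAH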
# PAFAH2 inh: PAFAH2 (human) inhibition. Q99487. recombinant PAFAH2, FP-rhodamine activity probe, fluorescence polarization. inhibition, % at 3.39 µM. hit rate 0.99% among 340,000. AID 492956;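 active = inhibition above the mean over all tested compounds plus 3 SD, cut at about 30% in these data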;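 also: inhibitors block probe labeling of enzyme so polarization drops; 0% = enzyme with DMSO and 100% = wells lacking PAFAH2 protein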
# PAFAH1B3 inh: blocks human PAF acetylhydrolase 1B catalytic subunit 3 | recombinant PAFAH1B3, FP-rhodamine probe, fluorescence polarization | inhibition, % at 3.39 µM | hit rate 0.28% among 340,000;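 active = inhibition above the screen-wide average of all tested compounds plus 3 SD, cut at about 25% in these data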;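 also: 0% = enzyme with DMSO only and 100% = wells lacking PAFAH1B3 protein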
# Target sequence (Q15102 whole entry, looked up): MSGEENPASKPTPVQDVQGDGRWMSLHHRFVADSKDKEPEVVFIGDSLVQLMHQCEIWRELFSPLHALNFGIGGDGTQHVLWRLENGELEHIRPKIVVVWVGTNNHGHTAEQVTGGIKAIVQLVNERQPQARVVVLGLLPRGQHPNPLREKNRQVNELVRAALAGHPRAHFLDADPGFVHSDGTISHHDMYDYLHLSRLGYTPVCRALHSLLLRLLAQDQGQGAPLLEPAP
# PAFAH1B2 FP inh: blocks human PAF acetylhydrolase 1b catalytic subunit 2; inhibition, % at 3.39 µM; hit rate 1.2% among 340,000; recombinant PAFAH1B2, FP-rhodamine activity probe, fluorescence polarization; P68402;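 active = inhibition above the mean of all tested compounds plus 3 SD, cut at about 24% in these data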;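 also: 0% = enzyme with DMSO and 100% = wells lacking PAFAH1B2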
# Target sequence (P68402 whole entry, looked up): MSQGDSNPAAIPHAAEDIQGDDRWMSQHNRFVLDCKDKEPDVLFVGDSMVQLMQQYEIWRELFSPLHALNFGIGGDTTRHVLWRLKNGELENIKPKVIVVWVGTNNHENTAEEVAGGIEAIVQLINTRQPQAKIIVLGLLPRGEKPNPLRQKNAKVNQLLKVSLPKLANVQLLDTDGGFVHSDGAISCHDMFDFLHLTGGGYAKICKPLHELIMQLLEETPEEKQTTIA
# PAFAH2 confirm: confirmation of human PAFAH2 inhibitors | shares compounds with PAFAH2 inh | recombinant PAFAH2, FP-rhodamine activity probe, fluorescence polarization | inhibition, % at 3.39 µM | hit rate 65% among 2,300 | AID 493030;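 active = mean inhibition over three repeats above a set limit taken from the earlier primary screen, cut at about 30% in these data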;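 also: inhibitor blocks binding of rhodamine activity probe so polarization falls; 0% = enzyme with DMSO and 100% = wells lacking PAFAH2 protein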
# Starred values were filed as active, the others as inactive; / = not tested or not shown. The list is not random: actives were taken first. Their share in the collection is about 2.9%.
SMILES,LYPLA2 inh,LYPLA1 counter,pPAFAH inh,PAFAH2 inh,PAFAH1B3 inh,PAFAH1B2 FP inh,PAFAH2 confirm
Cc1ccc(C(=O)COC(=O)c2cccs2)cc1,4.0,3.0,1.8,30.1*,9.0,2.1,21.2
COc1ccc(/C=C/C(=O)OCC(=O)NC(C)CCc2ccccc2)cc1 (stereo unspecified),/,/,6.7,68.5*,6.8,6.8,55.2*
CCOc1ncccc1C(=O)OCC(=O)c1ccc(Br)s1,/,/,12.2,50.3*,1.9,0.5,35.2*
CCN(CC)S(=O)(=O)c1ccc(/C=C/C(=O)OCC(=O)NCc2ccc3c(c2)OCO3)cc1,-0.9,-1.8,13.5,47.9*,4.4,3.7,30.1*
O=C1NC(Cc2c[nH]c3ccccc23)C(=O)N1Cc1ccccc1 (stereo unspecified),-1.3,0.4,3.8,3.8,3.8,7.7,/
COC(=O)c1cc(NC(=O)CN(c2ccc3c(c2)OCO3)S(C)(=O)=O)ccc1Cl,5.5,-5.2,-6.8,-4.1,6.2,2.4,/
COc1cc(C(C(=O)NCC2CCCO2)N(C(=O)Cn2nnc3ccccc32)c2ccc(OC)c(OC)c2)ccc1O (stereo unspecified),2.6,-1.1,3.2,-3.8,-7.7,1.9,/
CC(=O)c1cccc(NC(=O)COC(=O)c2ccc3c(c2)OCO3)c1,10.6,-2.4,0.6,74.4*,-2.6,-3.7,70.7*
COc1ccc(/C=C/C(=O)OCC(=O)N2CCCC2)c(OC)c1,6.2,-2.6,5.0,16.1,-2.5,0.8,/
O=C(Nc1cccc(F)c1)N1CCN(C(=O)c2ccco2)CC1,-0.8,-3.5,-2.4,-12.0,10.3,0.6,/
Cc1ccc(SCCC(=O)OCn2nnc3ccccc3c2=O)cc1,2.4,0.7,12.8,3.4,2.3,21.9,/
O=C(COC(=O)C1CCCCC1)Nc1cccc(F)c1,/,/,9.6,89.2*,3.9,-0.5,79.4*
NS(=O)(=O)c1cc2c(cc1Cl)NC(CSCc1ccccc1)=NS2(=O)=O,-6.7,-1.4,-5.0,33.9*,-4.1,23.3,26.2
COc1ccc(NS(=O)(=O)c2ccc(NC(=S)NC(=O)c3ccc(F)cc3)cc2)nn1,-0.5,3.6,-5.3,1.0,12.8,-2.1,/
COc1ccc(/C=C/C(=O)OCC(=O)NCCC2=CCCCC2)cc1,4.6,-1.0,9.8,64.7*,11.4,3.5,53.2*
Cc1cc(C(F)(F)F)nn1CC(=O)NNC(=S)Nc1ccc(Cl)cc1,3.6,-2.5,1.0,9.6,-0.3,5.4,/
CC1CC1C(=O)OCC(=O)NCc1ccccc1Cl (stereo unspecified),12.2,0.9,6.2,68.4*,17.8,3.5,55.7*
Cc1cc(S(=O)(=O)N2CCOCC2)ccc1OCC(=O)Nc1ccccc1F,1.2,1.4,-0.6,-12.6,0.9,3.3,/
CN1C(=O)C2(CCCCC2)C1c1ccccc1 (stereo unspecified),/,/,-1.0,-1.0,-0.2,9.2,/
CCC(CC)C(=O)OCC(=O)NC12CC3CC(CC(C3)C1)C2,-0.1,-0.6,3.6,64.5*,8.9,9.8,42.7*
Cc1ccc(NC(=O)COC(=O)CCC2CCCC2)c(Br)c1,-1.6,-0.2,17.8,31.4*,5.7,1.8,14.0
O=C(Nc1ccc(-n2ccc(C(F)(F)F)n2)cc1)Nc1cccc(Cl)c1,-102.8,-54.6,-26.4,-23.2,-30.2,-8.3,/
COC(=O)c1noc(C)c1-c1ccnn1C(=O)c1ccc(C)cc1,-4.1,-1.6,-2.9,54.2*,5.6,-2.6,33.2*
N#C/C(=C/c1cn[nH]c1-c1cccc(Br)c1)C(=O)O,-5.2,4.7,-1.9,6.0,5.5,4.6,/
CC(=O)N1CCN(C(=S)NC(=O)c2c(-c3ccccc3Cl)noc2C)CC1,-1.9,-3.6,3.7,6.8,0.5,3.2,/
O=C(OCc1nnc(-c2ccccc2)o1)c1cccc(-n2cnnn2)c1,10.5,3.4,-6.4,46.8*,5.6,3.5,39.7*
O=C(COC(=O)COc1ccccc1)NCCc1ccccc1,-2.1,-2.1,11.1,1.8,-1.2,4.6,/
COc1cc(S(=O)(=O)N2CCOCC2)ccc1NC(=O)COC(=O)C12CC3CC(CC(C3)C1)C2,0.6,5.8,2.4,2.9,5.3,0.8,/
O=C(COC(=O)/C=C/c1ccc2c(c1)OCO2)NCc1ccccc1,0.6,-3.6,-4.4,55.2*,6.3,2.4,41.8*
C=CCOc1ccc(/C=C/C(=O)OCC(=O)NC2CCCCCCC2)cc1,2.5,1.6,-3.4,66.5*,6.1,2.0,72.2*
